Data taken from PubChem BioAssay (NCATS).
Inconclusive results are not listed. Values without a mark were called inactive. Active and inactive are the calls of the source. Calls follow the shape of the dose curve; as a rule, active = well fitted inhibition curve with a large enough effect; inconclusive = small, poorly fitted or top-dose-only effect; inactive = no such curve, though single readings can be large or run the other way.

assay: qHTS assay for measurement of the activity of small molecule inhibitors on Zika virus induced Caspase-3 activity in human iPSC derived neural progenitor cells (hNPCs) (AID 1224857); conditions: hNPCs ZIKV-induced caspase-3/7, Caspase-Glo luminescence, 6 h; series mostly up to 45.7 µM; activity change, negative = inhibition: at the top concentration; also: nearly all actives have a fitted effect of over 65% in size; as to activity change, negative = inhibition: % of control where 0% means no effect
In short: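 Cells were plated at 350 per well and grown 16 to 20 hours. Compound pretreatment lasted one hour, after which ZIKV (2 FFU/cell) was added for 6 hours. Percent inhibition was normalized between uninfected and infected controls.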
Potency is read from the fitted curve at half-maximal effect.

| SMILES | activity change, negative = inhibition | Potency |
| --- | --- | --- |
| O=C1NC(O)=NC1(c1ccccc1)c1ccccc1 | -36.4% |  |
| CNC(=O)c1c(I)c(NC(=O)CCCCC(=O)Nc2c(I)c(C(=O)O)c(I)c(C(=O)NC)c2I)c(I)c(C(=O)O)c1I | -19.1% |  |
| CCCN(CC1CC1)c1nc(C)nc(Nc2c(Cl)cc(Cl)cc2Cl)c1Cl | 74% |  |
| Nc1nc2ccc(Cl)cc2n2c(-c3ccccc3)nnc12 | -11.1% |  |
| C[C@@H](CN1CCC(Cc2ccccc2)CC1)[C@@H](O)c1ccc(O)cc1 | 14.4% |  |
| CN[C@H](CC(C)C)C(=O)N[C@H]1C(=O)N[C@@H](CC(N)=O)C(=O)N[C@H]2C(=O)N[C@H]3C(=O)N[C@H](C(=O)N[C@H](C(=O)O)c4cc(O)cc(O)c4-c4cc3ccc4O)[C@H](O)c3ccc(c(Cl)c3)Oc3cc2cc(c3O[C@@H]2O[C@H](CO)[C@@H](O)[C@H](O)[C@H]2O[C@H]2C[C@](C)(N)[C@H](O)[C@H](C)O2)Oc2ccc(cc2Cl)[C@H]1O | -2.38% |  |
| COc1ccc2c(c1)CCC1C2CC[C@@]2(C)C1CC[C@@H]2NCCCCCCN1C(=O)CCC1=O (stereo partly drawn) | -11.1% |  |
| O=c1cc(-c2ccccc2)oc2c(O)c(O)ccc12 | 18.8% |  |
| CNc1ncnc2c1ncn2[C@@H]1O[C@H](CO)C(O)[C@H]1O (stereo partly drawn) | -6.29% |  |
| CNC(=O)[C@H]1O[C@@H](n2cnc3c(NCc4ccc(N)cc4)ncnc32)[C@H](O)C1O (stereo partly drawn) | -7.82% |  |
| Oc1cc(O)cc(/C=C/c2ccc(O)c(O)c2)c1 |  | 7.94 µM (active) |
| Nc1nc(Nc2ccccc2)nc2c1ncn2[C@@H]1O[C@H](CO)C(O)[C@H]1O (stereo partly drawn) | -17.3% |  |
| COC1=C(OC)C(=O)c2ccccc2C1=O | -6.29% |  |
| CN1C2CC(OC(=O)[C@H](CO)c3ccccc3)CC1C1OC12 (stereo partly drawn) | 9.85% |  |
| C/C(=N\O)c1ccc(OCC(=O)N2CCCCC2)cc1 |  | 15.8 µM (active) |
| CCCCCCCCCCCCCCCCCCN(CCCCCCCCCCCCCCCCCC)CCCN(CCO)CCO | 1.03% |  |
| CN1[C@@H](CC(=O)c2ccccc2)CCC[C@H]1C[C@H](O)c1ccccc1 | 6.89% |  |

| SMILES | activity change, negative = inhibition | Potency |
| --- | --- | --- |
| CCOC(=O)C1=C(C)NC(C)=C(C(=O)OCC)C1c1c(F)c(F)c(F)c(F)c1F | 273% |  |
| Nc1ccn([C@H]2O[C@H](CO)[C@@H](O)C2(F)F)c(=O)n1 | 20.2% |  |
| O=C(CCSCc1ccco1)NNC(=O)N1Cc2ccccc2Oc2ccc(Cl)cc21 | -24.9% |  |
| C#C[C@]1(O)CC[C@H]2[C@@H]3CCC4=Cc5oncc5CC4(C)[C@H]3CCC21C (stereo partly drawn) | 13.5% |  |
| CC(C)NC[C@@H](O)c1ccc(O)c(O)c1 | -18.8% |  |
| CCC(CO)Nc1nc(NCc2ccccc2)c2ncn(C(C)C)c2n1 (stereo not drawn) | 37.4% |  |
| NCC1OC(OC2C(O)[C@@H](OC3C(O)C(N)CC(N)C3OC3OC(CO)C(O)C(O)C3N)O[C@@H]2CO)C(N)C(O)C1O (stereo partly drawn) | -3.91% |  |
| OCC1O[C@H](O)C(Cl)C(O)C1O (stereo partly drawn) | 28.1% |  |
| C[C@H](Cc1ccccc1)Nc1ncnc2c1ncn2[C@@H]1O[C@H](CO)C(O)[C@H]1O (stereo partly drawn) | 1.31% |  |
| Nc1ccn([C@@H]2O[C@H](CO)[C@@H](O)[C@@H]2O)c(=O)n1 | 31.8% |  |
| CCNc1nc2c(ncn2[C@H]2C[C@H](O)[C@@H](CO)O2)c(=O)[nH]1 | 4.81% |  |
| S=c1[nH]c(-c2ccccc2)cn1-c1ccccc1 | -17.1% |  |
| Cc1ccc2c(n1)Oc1ccc(C(C)C(=O)OCC(=O)N(C)C)cc1C2 (stereo not drawn) |  | 14.1 µM (active) |
| Fc1ccc2[nH]c(CN3CCN(c4ccccn4)CC3)cc2c1 | -12.5% |  |
| O=C(/C=C/c1ccc(O)cc1)c1ccc(O)cc1O |  | 2.82 µM (active) |
| c1ccc(-c2ccccn2)nc1 | -20.7% |  |
